The results in this text go back to PubChem BioAssay (NCI).

Compounds without any hit were thinned out: in the full panel of roughly 83,000, 20% have a hit.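 Activity criterion: percent growth below 10, measured after cells in 96-well plates were exposed to a single compound concentration for 48 hours.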 Activity calls are given as the source filed them.

The test system of this assay is HL-60(TB) leukemia. As to the kind of experiment: NCI-60 one-dose screen, 48 h (100 = growth as untreated, 0 = no growth, -100 = all killed). To be noted: 10 µM unless noted.
Consider `O=C1/C=C/[C@@H](O)[C@@H]2C[C@@H](O)C[C@H]2/C=C/CCC[C@H](CO)O1`, for which the growth is -25.4% (active). The result for `COc1cc2c(-c3nc4cc(Cl)c(F)cc4s3)cc(=O)oc2c(C)c1OC` reads -56.2% (active). Next, `O=C(NCc1ccco1)Nc1cccc2c(NC(=O)NCc3ccco3)cccc12`: 66.5% [100 µM] (inactive); `COc1cc2nc3cc([N+](=O)[O-])ccc3c(NCCNCC(C)(C)O)c2cc1OC`: -12.8% (active); `N=c1ccn2c(n1)OC1C(O)C(CO)OC12` (stereo unspecified): 106% (inactive). On to `COc1ccc(/C(CS(=O)(=O)c2ccccc2)=N\O)cc1`, for which the growth was 99.5% (inactive).

`CCOC(=O)CCCS(C)(=O)=O`: the growth was 117% (inactive). `O=C(Nc1ccc(N2CCNCC2)cn1)c1[nH]ncc1Nc1ncnc2sccc12`: the growth was 76.7% (inactive). As for `CCOc1cc(N)ccc1C(=O)NCCCN(CC)CC`, the growth was 70.2% (inactive). The result for `COc1ccc(C(=O)C(C)Br)cc1OC` (stereo unspecified) reads 96.7% (inactive).

As for `COc1cnc2c(c1)C(=O)c1c-2n(CCCNC(C)C)c(=O)c2cc(F)ccc12`, the growth is -38.7% (active). The result for `CCOC(=O)c1cc2c(n1Cc1cccc(OC)c1)-c1oncc1CCC2` reads 7.26% (active); that for `O=C(CCN1C(=O)/C(=C/c2ccc(O)cc2)SC1=S)Nc1ccc(Cl)cc1`, 65.5% (inactive). Regarding `COc1ccc(-n2nc(C(=O)NCC(=O)Nc3nc4cc(OC)ccc4s3)c3ccccc3c2=O)cc1`, the growth is 61.7% (inactive). Next, `O=S(=O)(NCCNc1nccc(-c2c(-c3cccc(O)c3)nc3sccn23)n1)c1ccc(F)cc1`: 86.5% (inactive); `C[C@@H](CO)[C@@H]1CC[C@]2(C(=O)N3CCN(C)CC3)CC[C@]3(C)[C@H](CC[C@@H]4[C@@]5(C)CC[C@H](O)C(C)(C)[C@@H]5CC[C@]43C)[C@@H]12`: -46.9% (active).

`COc1cc2c(cc1-c1c(C)noc1C)ncc1nc(C3CCC(F)(F)CC3)n([C@@H](C)COC(F)F)c12`: the growth is 18% (inactive).

For `COc1cccc2c(=O)c3c(sc12)c(NCCCNCCO)nc1ccccc13`, the growth was 59.8% (inactive).

On to `C1=C2CCCC3=Cc4ccccc4OC23Oc2ccccc21`, for which the growth is 8.47% (active). Consider `COCCn1cc(-c2nc(-c3c[nH]c4ncccc34)cs2)c2ccccc21`, for which the growth is 76.9% (inactive).

Regarding `N=c1c(S(=O)(=O)c2ccccc2)cc2c(=O)n3ccccc3nc2n1CC1CCCO1` (stereo unspecified), the growth is 109% (inactive).

For `COc1cc2cc(Oc3ccc(NC(=O)Nc4cccc(C(F)(F)F)c4)cc3)c(C)nc2cc1OCCN1CCCCC1`, the growth is -51.9% (active). Next, `COc1cc2cc(Oc3ccc(NC(=O)Nc4cccc(C(F)(F)F)c4)cc3)c(C)nc2cc1OC`: -24.8% (active); `Fc1ccc2nc(-c3ccc(-c4noc(-c5ccc(Cl)cc5)n4)cc3)[nH]c2c1`: 88.7% (inactive); `CCN(CC)CCCNc1cc(OC)cc2nc3cc(Cl)ccc3nc12`: -9.05% (active). Take `Cc1cccc(NCS(=O)(=O)O)c1`: the growth was 103% (inactive).
